# Results filed as inconclusive are left out. A call without a number means that no potency is given here. A number with no mark means an inactive call. Activity calls are given as the source filed them. The call rests on the fitted dose curve; in most records, active means well fitted curve in the direction sought with a large enough effect in the repeat runs; inconclusive means weak or mixed curves; inactive means no such curve, though single readings can be large; an effect the other way counts as inactive or inconclusive.
# Assays:
# [1] = A CellTox Green Cytotoxicity Assay to monitor cytotoxicity in HEK293 cells - 40 hour (AID 1224871); further: nearly all actives have a fitted effect of over 45% in size
# Method in brief: (§1)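 Fluorescence from a DNA-binding dye excluded by viable cells was measured repeatedly in the same HEK293 wells (600 cells/well) during continuous compound exposure at 37 C. Each assay gives one read point: 0, 8, 16, 24, 32 or 40 h.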
# [2] = qHTS RealTime-Glo MT Cell Viability Assay in HEK293 cells - 16 hour (AID 1224872); further: top concentration of the series differs between compounds; nearly all actives have a fitted effect of over 50% in size
# Method in brief: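 Viability tracked continuously by luminescence as live cells reduce a prosubstrate for NanoLuc; HEK293 cells preincubated 5 h, compound-treated at 37 C, and read at 0, 8, 16, 24, 32 and 40 h.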
# [3] = qHTS RealTime-Glo MT Cell Viability Assay in HepG2 cells - 8 hour (AID 1224873); further: nearly all actives have a fitted effect of over 55% in size
# Method in brief: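 HepG2 cells (600/well) mixed with RealTime-Glo MT reagent, settled 5 h at 37 C/5% CO2 before compound addition. Nonlytic NanoLuc luminescence from viable-cell prosubstrate reduction read repeatedly during 40 h treatment at 37 C.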
# [4] = qHTS RealTime-Glo MT Cell Viability Assay in HEK293 cells - 40 hour (AID 1224874); conditions: RealTime-Glo luminescence; max response: stronger effect = lower value; further: nearly all actives have a fitted effect of over 50% in size
# Method in brief: (§2)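 Luminescence, which tracks viable cell number through reduction of the prosubstrate to a NanoLuc substrate, was read over continuous 37 C culture. Cells (600/well) were premixed with reagent and rested 5 h before 23 nL of compound in DMSO was pinned.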
# [5] = A CellTox Green Cytotoxicity Assay to monitor cytotoxicity in HEK293 cells - 24 hour (AID 1224875); further: series mostly up to about 77 µM; nearly all actives have a fitted effect of over 45% in size
# Method in brief: as §1
# [6] = A CellTox Green Cytotoxicity Assay to monitor cytotoxicity in HepG2 cells - 16 hour (AID 1224876); further: nearly all actives have a fitted effect of over 45% in size
# Method in brief: (§3)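 Real-time cytotoxicity: fluorescence of a cell-impermeant cyanine dye binding DNA of dead HepG2 cells, measured repeatedly (0–40 h) during compound exposure at 37 C. Cells seeded 600/well with reagent, dosed after 5 h.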
# [7] = qHTS RealTime-Glo MT Cell Viability Assay in HepG2 cells - 32 hour (AID 1224877); further: nearly all actives have a fitted effect of over 55% in size
# Method in brief: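 Viability was tracked continuously by NanoLuc luminescence from prosubstrate reduced by living HepG2 cells, at successive time points over 40 h of compound exposure. Cells with reagent were preincubated 5 h at 37 °C before compound addition.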
# [8] = A CellTox Green Cytotoxicity Assay to monitor cytotoxicity in HepG2 cells - 24 hour (AID 1224878); further: nearly all actives have a fitted effect of over 45% in size
# Method in brief: as §3
# [9] = A CellTox Green Cytotoxicity Assay to monitor cytotoxicity in HepG2 cells - 40 hour (AID 1224879); further: nearly all actives have a fitted effect of over 40% in size; further: potency means the concentration at half of the fitted maximal effect
# Method in brief: as §3
# [10] = qHTS RealTime-Glo MT Cell Viability Assay in HEK293 cells - 0 hour (AID 1224880)
# Method in brief: as §2
SMILES,Potency [1],Potency [2],Potency [3],max response [4] [%],Potency [5],Potency [6],Potency [7],Potency [8],Potency [9],Potency [10]
C#CCN(C)CCCOc1ccc(Cl)cc1Cl,inactive,inactive,inactive,-21.6,inactive,inactive,inactive,inactive,6.01 µM (active),inactive
CC(C)OC(=O)C(C)N(C(=O)c1ccccc1)c1ccc(F)c(Cl)c1 (stereo not given),inactive,inactive,inactive,-29.8,inactive,inactive,inactive,inactive,inactive,inactive
CCN(CC)c1ccc(C(=C2C=CC(=[N+](CC)CC)C=C2)c2cc(S(=O)(=O)O)ccc2S(=O)(=O)[O-])cc1,inactive,inactive,inactive,0.738,inactive,inactive,inactive,inactive,inactive,inactive
Cc1cccc(C)c1NC(=O)CN(CC(=O)O)CC(=O)O,inactive,inactive,inactive,5.56,inactive,inactive,inactive,inactive,inactive,inactive
CCC(C)O (stereo not given),inactive,inactive,inactive,7.73,inactive,inactive,inactive,inactive,inactive,inactive
COC(=O)c1ccc(I)cc1S(=O)(=O)NC(=O)Nc1nc(C)nc(OC)n1,inactive,inactive,inactive,0.658,inactive,inactive,inactive,inactive,inactive,inactive
C=CCOC(=O)CCC1CCCCC1,inactive,inactive,inactive,4.81,inactive,inactive,inactive,inactive,inactive,inactive
CCO[C@H](Cc1ccc(OCCc2ccc(OS(C)(=O)=O)cc2)cc1)C(=O)O,inactive,inactive,inactive,10.3,inactive,inactive,inactive,inactive,inactive,inactive
CN(C)CCN(Cc1ccc(Cl)cc1)c1ccccn1,inactive,inactive,inactive,-11,inactive,inactive,inactive,inactive,inactive,inactive
CC1CCC(=O)C1=O (stereo not given),inactive,inactive,inactive,3.01,inactive,inactive,inactive,inactive,,inactive
CCCCCCc1ccc(-c2ccc(C#N)cc2)cc1,inactive,inactive,inactive,-15.1,inactive,inactive,inactive,inactive,inactive,inactive
C=C1[C@H]2CC[C@@H]3[C@H]2C(C)(C)CCC[C@]13C,inactive,inactive,inactive,-2.59,inactive,inactive,inactive,inactive,,inactive
CC1=CCCC(C)(C)C12CCC(C)O2 (stereo not given),inactive,inactive,inactive,-12.5,inactive,inactive,inactive,inactive,inactive,inactive
O=C1c2ccccc2S(=O)(=O)N1CCCCN1CCN(c2ncccn2)CC1,inactive,inactive,inactive,-0.801,inactive,inactive,inactive,inactive,inactive,inactive
O=C(OCCc1ccccc1)c1ccccc1,inactive,inactive,inactive,-19.4,inactive,inactive,inactive,inactive,,inactive
C#Cc1cccc(Nc2ncnc3cc(OCCOC)c(OCCOC)cc23)c1,inactive,inactive,inactive,-23.8,inactive,inactive,inactive,inactive,,inactive
CC(=O)[O][Al],inactive,inactive,inactive,3.87,inactive,inactive,inactive,inactive,inactive,inactive
c1ccc(-c2ccccn2)nc1,inactive,inactive,inactive,-0.479,inactive,inactive,inactive,inactive,,inactive
NS(=O)(=O)c1ccc(N2CCCCS2(=O)=O)cc1,inactive,inactive,inactive,-0.0797,inactive,inactive,inactive,inactive,inactive,inactive
O=C(CS)Nc1ccccc1,inactive,inactive,inactive,-18,inactive,inactive,inactive,inactive,inactive,inactive
Cc1ccc(N=Nc2c(O)c(C(=O)O)cc3ccccc23)c(S(=O)(=O)O)c1,inactive,inactive,inactive,1.56,inactive,inactive,inactive,inactive,inactive,inactive

# From PubChem BioAssay (Tox21)
